Results on 93 compounds are retold here after PubChem BioAssay AID463190 (Sanford-Burnham Center for Chemical Genomics, 2010).

The campaign covered roughly 330,000 compounds. About 7,300 (2.2%) were called active. For the sample, actives were picked, then their nearest neighbours and some compounds at random. Values without a mark were called inactive.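 Rule for the calls: active = inhibition of at least 40%; inactive = the rest.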

This assay is described as follows: growth inhibition of tim10-1 ts yeast – luminescence, uHTS, primary screen (AID 463190).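 Note: mutant grown at 25 °C; 0% = DMSO wells with yeast and 100% = wells holding no yeast.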 As to conditions: S. cerevisiae tim10-1 ts strain growth, BacTiter-Glo, 24 h; at 20 µM; active compounds read high.
As to `CCC1=[N+]([O-])C(C)(/C(C)=N\O)N(O)C1(C)C` (stereo not drawn), the inhibition (commonly the drop in the measured response relative to a control, in per cent) was 9.85%.
As for `CC(=O)N1N=C(c2ccccc2)OC1c1cccnc1` (stereo not drawn), the inhibition is 7.21%.
On to `CCOc1ccc(CN2CCN(Cc3ccc(C)o3)CC2CCO)cc1` (stereo not drawn), for which the inhibition is 5.81%.
Consider `CC(C)CNS(=O)(=O)c1ccc(CCC(=O)NCc2ccc(Cl)cc2)cc1`, for which the inhibition is 8.22%.
With `CC(=NNC(=O)c1ccc2nc[nH]c2c1)c1ccc(Br)cc1`, the inhibition is 9.94%.
Turning to `CCOc1cc(-c2conc2N)cc(OCC)c1OCC`, the inhibition was 41.9% (active).
Turning to `CCOC(=O)CSc1nc2c(c(=O)n(Cc3ccccc3Cl)c(=O)n2C)n1C`, the inhibition was 47.6% (active).
Regarding `CCOc1ccc(-n2c(SCC(=O)NC3CCS(=O)(=O)C3)nnc2-c2cccnc2)cc1` (stereo not drawn), the inhibition was 7.61%.
For the compound `O=[N+]([O-])c1ccc(S(=O)(=O)Nc2cccc(-c3ccc(N4CCCC4)nn3)c2)cc1`, the inhibition is 11.6%.
As for `CCOc1ccc(NC(=O)N(CCC(C)C)C(C)c2ccco2)cc1` (stereo not drawn), the figure is 15.1%; as for `COc1ccc(Oc2cn[nH]c2-c2ccc(OC)cc2O)cc1`, 50.1% (active).
As for `CCOC(=O)C1=C(C)NC(C)=C(C(=O)OCC)C1C1=COCCO1`, the figure is 4.91%; as for `CN(C)C(=O)c1ccc(NC(=O)c2ccccc2-c2ccccc2)cc1`, 3.15%; as for `CNC[C@@H]1Oc2c(NS(C)(=O)=O)cccc2C(=O)N([C@@H](C)CO)C[C@H]1C`, -4.12%.
Take `CC1CCCN(C(=O)c2ccc3c(c2)C(=O)N(CCC2=CCCCC2)C3=O)C1` (stereo not drawn): the inhibition is 24.8%.
As for `CNC(=O)c1csc(-c2ccccc2)n1`, the figure is 8.44%.
Consider `COc1ccc(N2CCN(C(CNS(=O)(=O)c3ccc(C)cc3)c3ccccc3)CC2)cc1` (stereo not drawn), for which the inhibition was 4.98%.
As for `O=C(CCNS(=O)(=O)c1ccccc1C(F)(F)F)Nc1ccncc1`, the inhibition was -1.52%.
As for `CCOC(=O)c1c(-c2ccccc2)oc2cc(Br)c(O)cc12`, the inhibition was 48.2% (active).
For `COc1ccc(Cn2c(=O)cc(C)[nH]c2=S)cc1` the value was -11.8%; for `CCOC(=O)C1CCN(C(=O)c2ccccc2N(C)S(=O)(=O)c2ccccc2)CC1`, 25%; for `CCOc1ccc(NC(=O)c2ccccc2NS(C)(=O)=O)cc1`, -4.15%.
As for `COc1ccc(-n2c(=S)[nH]c3sc4c(c3c2=O)CCc2ccccc2-4)cc1`, the figure is 6.58%; as for `COc1ccc(Nc2nc(N)nc(CSC(=S)N3CCC(C)CC3)n2)cc1`, 46.2% (active); as for `COC(=O)C(C)NC(=O)COc1ccc2ccccc2c1` (stereo not drawn), 8.45%.
For `COc1ccc(NC(C)=O)cc1NC(=O)CN1CCN(C2c3ccccc3-c3ccccc32)CC1`, the inhibition is 41.6% (active).
In the case of `O=C(CC1CCCCC1)NCc1ccccc1`, the inhibition was 11.1%.
For `Cc1ccc(NC(=O)CCC(=O)N2CCC(c3ccccc3)=N2)cc1S(=O)(=O)N1CCCCC1` the value was -15.3%.
As for `CC(C)Oc1ccc(Cc2n[nH]c(=S)n2Cc2ccccc2)cc1Cl`, the figure is -6.21%; as for `CCOC12CC(C)(C)CC(C)(CC3=C1C(=O)CC(C)(C)C3)C2` (stereo not drawn), 17.6%; as for `Cc1nc(NC(=O)C2CCCCC2)sc1C`, 25.4%.
For `CCNC(=S)N(CCc1c(C)[nH]c2ccc(C)cc12)Cc1ccco1` the value was 45.6% (active); for `COc1ccc(C(=O)CN2C(=O)NC3(CCc4ccccc43)C2=O)c(OC)c1` (stereo not drawn), -9.01%.
Regarding `O=C(N/N=C/c1cccc(OCc2ccccc2)c1)c1ccc(Br)o1`, the inhibition is 27.9%.
As for `Cn1c(=O)[nH]c(=O)c2c1nc(N1CCN(C(c3ccccc3)c3ccccc3)CC1)n2CCO`, the figure is 10.4%; as for `CCCOc1cccc(C(=O)NCCCNC(=O)c2cccnc2)c1`, -5.09%; as for `O=C(NC1CCCCC1)c1ccc(-c2ccc(Cl)cc2)o1`, 46.1% (active).
Consider `COc1ccc(C(C#N)(CC(=O)O)c2cnccn2)cc1OC` (stereo not drawn), for which the inhibition was -2.88%.
For `CCCCNC(=S)N/N=C1\CCCCc2ccccc21` the value was 47.7% (active); for `O=C(NCc1ccccc1)C(c1cccnc1)N(C(=O)c1csnn1)c1ccc(F)cc1` (stereo not drawn), -25%; for `C#CCCCc1nc2ccccc2c(=O)n1N`, 6.38%.
For `CC(C)c1cc(CN2CCOCC2)cc(C(C)C)c1O` the value was -5.76%; for `O=C(Cc1ccccc1)Nc1ccc(C(=O)Nc2ccccc2C(=O)O)cc1`, 1.08%; for `CCCN(C(=O)CSc1nnnn1C)c1c(N)n(Cc2ccccc2)c(=O)[nH]c1=O`, -2.11%.
As for `COCCNC(=O)/C(C#N)=C/c1cccc(OCc2ccccc2)c1`, the figure is 52.7% (active); as for `O=S(=O)(/N=C(/Nc1ccccn1)c1ccccc1)c1ccc(Cl)cc1`, 20.8%.
On to `C/C(=N\Nc1nc(Nc2ccccc2)nc(N2CCOCC2)n1)c1cccs1`, for which the inhibition is 41.3% (active).
Regarding `CCCc1[nH]nc2c1C(c1ccc(Br)s1)C(C#N)=C(N)O2` (stereo not drawn), the inhibition is 83% (active).
For `O=C(Cc1ccccc1)NC(=S)Nc1ccc(N2CCCCC2)cc1` the value was 38.6%.
For `O=C(CSc1ccc(C(F)(F)F)cc1[N+](=O)[O-])NCCOc1ccccc1` the value was 8.09%; for `COc1ccc(-c2nc3ccccc3c(=O)n2CCc2ccc(O)cc2)cc1`, 25.8%; for `O=S(=O)(NCc1ccc2c(c1)OCO2)c1cccc2nsnc12`, 1.8%.
For `COCCNC(=S)N(CCc1c(C)[nH]c2ccc(C)cc12)Cc1cccnc1` the value was 11.6%.
For `Cc1ccc(NS(=O)(=O)c2ccc(-c3ccc(=O)[nH]n3)o2)c(C)c1`, the inhibition was 1.41%.
As for `CCc1ccc(-c2cc(C(=O)NCc3ccco3)c3ccccc3n2)s1`, the figure is 45.4% (active); as for `O=C(Nc1ccon1)c1nc[nH]c1C(=O)NCc1ccccc1`, 7.98%; as for `COc1ccccc1C(=O)NCC(=O)NCCSc1ccc(Br)cc1`, 12.5%.
As for `C[C@H](CO)N1C[C@H](C)[C@@H](CN(C)S(=O)(=O)c2ccc(F)cc2)Oc2c(NC(=O)Nc3ccccc3)cccc2C1=O`, the figure is -4.64%.
As for `Clc1ccc(Nc2nc(-c3cccs3)cs2)nc1`, the figure is 45.1% (active); as for `CN(C)CCCO/N=C(\c1ccccc1)c1ccncc1`, -3.73%; as for `O=C1CCCc2c1[nH]c1ccc(Br)cc21`, 13.5%.
Take `COc1cccc(NC(=S)N(CCc2c(C)[nH]c3ccccc23)Cc2ccco2)c1`: the inhibition is 32.4%.
In the case of `O=CN1CCN(C(=O)c2ccc3c(c2)OCO3)CC1`, the inhibition is -19.2%.
`O=C(NCC(c1cccs1)N1CCOCC1)c1cc(Cl)ccc1[N+](=O)[O-]` (stereo not drawn): the inhibition is 3.29%.
As for `Cc1[nH][nH]c(=O)c1C(c1ccc(-c2ccc(Cl)cc2)o1)c1c(C)[nH][nH]c1=O`, the figure is 67.1% (active); as for `Cc1cccc(/C=N/NC(=O)CNc2cccc3ccccc23)n1`, 23.6%; as for `COC(=O)CN1C(=O)[C@H]2[C@@H](/C=C/c3ccccc3)N3C(=O)CN(Cc4ccccc4)C(=O)[C@@]3(Cc3ccccc3)[C@H]2C1=O`, 8.2%.
For `COc1ccccc1CN(C)C(=O)C1(c2ccc(Cl)cc2)CC1` the value was 3.3%; for `CN(C)N1C(N)=C(C#N)C(c2ccc(Br)cc2)C2=C1CCCC2=O` (stereo not drawn), 43.6% (active); for `CCOc1ccc(C2=CC(c3ccccc3)n3ncnc3N2)cc1` (stereo not drawn), 25.5%.
For `ONC(=Nc1ccccc1)c1ccccc1Cl` the value was 18.6%.
For `O=C(/C(=C/c1cccc(Cl)c1)c1nc2ccccc2[nH]1)c1ccccc1`, the inhibition was 43.5% (active).
Turning to `CC(=NCc1ccco1)C1=C(O)c2ccccc2C1=O`, the inhibition was 34.3%.
`CCOc1ccccc1Nc1nnc(SCC(=O)Nc2cc(C)on2)s1`: the inhibition was 14.3%.
As for `Cc1nc([N+](=O)[O-])nn1C12CC3CC(CC(Br)(C3)C1)C2`, the figure is 27%; as for `COc1ccc(Cl)cc1NC(=O)C(C)N1CCc2ccccc21` (stereo not drawn), 10.7%.
Take `COc1ccc(OC)c(S(=O)(=O)n2c([N+](=O)[O-])cnc2C)c1`: the inhibition is 13.3%.
As for `Cc1n[nH]c(=O)c2c(NC(=O)COC(=O)c3ncc(Cl)c(Cl)c3Cl)oc(C)c12`, the figure is 10.5%.
In the case of `CN(C(=O)COc1nnc(-c2cccs2)c(-c2cccs2)n1)c1ccccc1`, the inhibition was 46.6% (active).
As for `CC(C)N(C(=O)CN1CCN(S(=O)(=O)c2ccc(Br)s2)CC1)C(C)C`, the figure is 16.4%; as for `Cc1ccc2c(c1)N(CCCC(=O)NCc1cccnc1)C(=O)CO2`, -19.6%.
Regarding `O=C(Nc1ccccc1)/C(=C\c1ccco1)NC(=O)c1ccco1`, the inhibition is 23.3%.
As for `Cn1c(=O)c(C(=O)Nc2ncccn2)c(O)c2ccccc21`, the figure is 25.2%.
As for `O=C1CCc2cc(S(=O)(=O)Nc3ccc(C(F)(F)F)cc3)cc3c2N1CC3`, the figure is 4.21%; as for `Cc1nonc1C1CCCN1C(=O)c1cc(COc2cccc(C(F)(F)F)c2)on1` (stereo not drawn), 46.1% (active); as for `Cc1cccc(NC(=O)C2CCCN(C(=O)Nc3ccc(F)cc3)C2)c1C` (stereo not drawn), -25.6%.
As to `Cc1ccc(C(=O)NCC(=O)OCC(=O)Nc2cccc(S(=O)(=O)N3CCCC3)c2)cc1C`, the inhibition is -7%.
For `Cn1cccc1C(=O)OCC(=O)NCCc1ccccc1` the value was -4.06%.
As for `CN(C(=O)CSc1nnc(C2CC2)n1C)C1CCCc2ccccc21` (stereo not drawn), the figure is -15.4%; as for `CCN(CC)c1ccc(C(=O)NNC(=O)CCc2nc3ccccc3c(=O)[nH]2)cc1`, 10.1%.
Take `CC(=O)Nc1ccc(C(=O)/C=C/c2ccc[nH]2)cc1`: the inhibition was -13.3%.
For `Cc1ccc(N=Cc2c(O)n(-c3nccs3)c(=O)c3ccccc23)c(C)c1`, the inhibition is 9.76%.
For `CC(C)(Oc1ccc(C2CC2(Cl)Cl)cc1)C(=O)O` (stereo not drawn), the inhibition is 9.95%.
